Results on 13 compounds are retold here after PubChem BioAssay (NCATS).

Assay [1] has as its target Lysosomal acid glucosylceramidase (Homo sapiens) (UniProt P04062). Nature of the assay: Glucocerebrosidase-p2 (AID 348; in the data active = potency below about 10 µM; note: potency is the fitted concentration of half-maximal effect). To be noted: purified GBA, blue fluorogenic substrate, 40 min. The procedure, abridged: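 Normal human glucocerebrosidase (0.2 nM) with blue fluorogenic substrate (80 uM final) in citrate/phosphate pH 5.9 with 10mM sodium taurocholate, 0.01% tween-20; 40 min RT, NaOH/glycine stop; fluorescence Ex 365/Em 440; AC50 from a titration from 0.6 nM upwards.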

Assay [2] is described as follows: AP1 Signaling Pathway (AID 357; active = well fitted curve in either direction with a large enough effect, not every such curve was filed as active;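 note: ME-180 reporter cells stimulated with EGF at its EC50 level; % is set by controls: 0 for no effect and ±100 for the full control effect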). To be noted: ME-180 AP-1-bla reporter, EGF-induced, beta-lactamase ratio, 5 h; at 7.69 µM (top of the series) unless noted. The procedure, abridged:
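First, ME-180 AP-1-bla cells were cultured overnight at 37 °C in low-serum Opti-MEM. Next, titrated compounds with EC50 EGF were incubated 5 hours. Finally, CCF4 was added for 2.5 hours and the 460/530 nm ratio recorded.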

Assay [3] has as its target Cytochrome P450 1A2 (Homo sapiens) (UniProt P05177). Nature of the assay: p450-cyp1a2 (AID 410; calls by dose curve; note: potency is the fitted concentration of half-maximal effect). To be noted: recombinant CYP1A2, luciferin-ME demethylation, luminescence; series mostly up to 57 µM. The procedure, abridged:
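Read-out is luminescence from luciferin produced by CYP1A2 demethylation of Luciferin-ME (100uM, at Km). Detection reagent stopped the 60 min NADPH-dependent reaction; signals were normalized to 57 uM furafylline.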

The target of assay [4] is Glucocorticoid receptor (Homo sapiens) (UniProt P04150). In words: GR-GFP Redistribution (AID 450;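 active = compounds whose dose series gives a full or clear partial fitted curve of increased nuclear translocation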; note: potency is the fitted concentration of half-maximal effect). To be noted: U2OS GR-GFP nuclear translocation, laser cytometry, 2 h.
Glucocorticoid receptor (Homo sapiens), sequence (P04150 whole entry, looked up): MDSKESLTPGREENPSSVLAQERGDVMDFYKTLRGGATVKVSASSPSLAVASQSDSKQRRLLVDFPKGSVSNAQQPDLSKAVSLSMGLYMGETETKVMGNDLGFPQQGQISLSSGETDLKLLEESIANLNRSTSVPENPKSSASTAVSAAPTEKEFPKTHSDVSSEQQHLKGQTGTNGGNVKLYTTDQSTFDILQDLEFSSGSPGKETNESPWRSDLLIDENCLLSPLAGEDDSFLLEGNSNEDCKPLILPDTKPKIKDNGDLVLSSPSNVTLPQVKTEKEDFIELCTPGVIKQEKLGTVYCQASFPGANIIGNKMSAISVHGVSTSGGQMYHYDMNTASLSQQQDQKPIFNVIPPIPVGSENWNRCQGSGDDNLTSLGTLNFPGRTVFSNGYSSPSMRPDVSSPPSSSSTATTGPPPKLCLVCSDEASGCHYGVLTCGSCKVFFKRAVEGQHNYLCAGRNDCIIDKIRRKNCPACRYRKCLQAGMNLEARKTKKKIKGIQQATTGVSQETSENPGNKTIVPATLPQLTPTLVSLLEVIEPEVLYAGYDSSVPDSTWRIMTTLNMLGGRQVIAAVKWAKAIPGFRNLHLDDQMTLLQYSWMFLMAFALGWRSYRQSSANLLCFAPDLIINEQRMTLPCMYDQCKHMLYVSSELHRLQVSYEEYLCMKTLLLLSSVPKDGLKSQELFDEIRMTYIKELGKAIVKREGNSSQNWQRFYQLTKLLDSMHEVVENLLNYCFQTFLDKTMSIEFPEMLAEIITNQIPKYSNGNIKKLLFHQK
Assay [5] has the same target. Nature of the assay: GR-EFC Redistribution (AID 451; calls by dose curve; note: potency is the fitted concentration of half-maximal effect). Particulars: CHO-K1 GR-EFC translocation, beta-gal luminescence, 2 h. The procedure, abridged:
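CHO-K1 cells stably expressing nuclear-localized β-gal enzyme acceptor and GR fused C-terminally to the enzyme donor fragment; ligand-driven nuclear translocation restores β-gal by complementation. Compounds titrated up to 46 uM final, 2 h at 37 °C; luminescence read.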

For assay [6], the target named is Mitogen-activated protein kinase 10 (Mus musculus) (UniProt Q61831). In words: JNK3 AlphaScreen Assay (AID 530; active = well fitted curve in either direction with a large enough effect, not every such curve was filed as active;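 note: kinase came from lysate of stimulated human HepG2 cells; signal reports phosphorylation of biotinylated GST-cJun 1-79 at Ser73 with 10 µM ATP; % is set by controls: 0 for no effect and ±100 for the full control effect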). To be noted: JNK3 lysate, c-Jun phosphorylation; series mostly up to 57.1 µM. A digest of the protocol:
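Biotinylated GST-cJun(1-79) served as substrate for JNK3 in HepG2 lysates stimulated with IL-1beta and TNF-alpha. ATP was 10 uM final, pH 7.6. Ser73 phosphorylation was quantified by AlphaScreen (680 nm excitation).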

In assay [7] the target is Cytochrome P450 2C9 (Homo sapiens) (UniProt P11712). Nature of the assay: qHTS Assay for Inhibitors and Substrates of Cytochrome P450 2C9 (AID 883). Note: % is set by controls: 0 for no effect and ±100 for the full control effect; nearly all actives have a fitted effect of over 60% in size. Particulars: recombinant CYP2C9, luciferin-H luminescence, 60 min; series mostly up to 57.1 µM. A digest of the protocol:
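CYP2C9 deoxyluciferin hydroxylation, 37C, 60 min with NADPH regeneration; 10nM enzyme, 100uM Luciferin-H (KM). Glo detection reagent stopped reaction; luminescence normalized to sulphaphenazole (57uM) full inhibition.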
On the technique in general: qHTS replaces the single test concentration by a dilution series.

Assay [8] has as its target Cytochrome P450 3A4 (Homo sapiens) (UniProt P08684). In words: qHTS Assay for Inhibitors and Substrates of Cytochrome P450 3A4 (AID 884). Note: % is set by controls: 0 for no effect and ±100 for the full control effect; nearly all actives have a fitted effect of over 50% in size. Particulars: recombinant CYP3A4, Luciferin-PPXE luminescence; series mostly up to 57.1 µM. The procedure, abridged: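 Luminescent readout of luciferin produced by CYP3A4 (20 nM) dealkylation of Luciferin-PPXE, 25 uM (its KM). NADPH-driven reaction ran 60 min at RT after 10 min compound preincubation; data scaled to 57 uM ketoconazole as 100% inhibition.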

Assay [9] has as its target Cytochrome P450 2D6 (Homo sapiens) (UniProt P10635). In words: qHTS Assay for Inhibitors and Substrates of Cytochrome P450 2D6 (AID 891).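 Note: luciferin methyl ether substrate demethylated by CYP2D6 with NADPH regeneration; % is set by controls: 0 for no effect and ±100 for the full control effect; nearly all actives have a fitted effect of over 60% in size.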 To be noted: recombinant CYP2D6, luciferin-ME EGE luminescence; series mostly up to 57.1 µM. The procedure, abridged:
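Luminescent read-out of luciferin formed by 5 nM human CYP2D6 demethylating 30 uM Luciferin-ME EGE (Km level) over 60 min at room temperature after NADPH regeneration addition. Data normalized to full inhibition by 1.43 uM quinidine.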

For assay [10], the target named is Cytochrome P450 2C19 (Homo sapiens) (UniProt P33261). In words: qHTS Assay for Inhibitors and Substrates of Cytochrome P450 2C19 (AID 899). Note: potency is the fitted concentration of half-maximal effect; nearly all actives have a fitted effect of over 60% in size. Particulars: recombinant CYP2C19, luciferin-H EGE luminescence; series mostly up to 57.1 µM. A digest of the protocol: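 In 50mM KPO4, the reaction held 5nM enzyme and KM-level (10uM) Luciferin-H EGE; it ran 60 min at 37C after NADPH regeneration and a 10 min compound preincubation. Luminescence values were scaled to 57uM ketoconazole as complete inhibition.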
Cytochrome P450 2C19 (Homo sapiens), sequence (P33261 whole entry, looked up): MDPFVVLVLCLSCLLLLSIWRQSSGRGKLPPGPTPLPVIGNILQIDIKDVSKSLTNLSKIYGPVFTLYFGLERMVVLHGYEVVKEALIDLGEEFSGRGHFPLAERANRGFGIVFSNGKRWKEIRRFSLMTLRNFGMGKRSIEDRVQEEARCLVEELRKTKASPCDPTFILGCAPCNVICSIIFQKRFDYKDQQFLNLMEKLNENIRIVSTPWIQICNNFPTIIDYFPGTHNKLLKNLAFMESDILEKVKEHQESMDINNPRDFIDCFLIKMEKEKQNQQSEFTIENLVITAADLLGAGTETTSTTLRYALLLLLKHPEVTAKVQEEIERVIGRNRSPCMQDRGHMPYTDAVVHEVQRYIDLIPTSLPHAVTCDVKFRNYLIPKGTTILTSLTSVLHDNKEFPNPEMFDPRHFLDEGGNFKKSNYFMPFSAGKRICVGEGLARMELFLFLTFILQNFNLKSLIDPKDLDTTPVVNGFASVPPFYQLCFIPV

Assay [11] deals with Ubiquitin carboxyl-terminal hydrolase 1 (Homo sapiens) (UniProt O94782). In words: Inhibitors of USP1/UAF1: Pilot qHTS (AID 504865).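 Note: rhodamine fluorescence freed from ubiquitin-rhodamine substrate followed over time; top concentration of the series differs between compounds; % is set by controls: 0 for no effect and ±100 for the full control effect; nearly all actives have a fitted effect of over 35% in size.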 Particulars: purified USP1/UAF1, Ub-rhodamine cleavage fluorescence; series mostly up to 54.9 µM. The procedure, abridged: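 USP1/UAF1 complex at 1 nM preincubated 15 min at room temperature with compound, then Ub-Rho substrate added at 150 nM final. Fluorescence (480/540 nm) read kinetically in 50 mM HEPES pH 7.8, 0.5 mM EDTA, 1 mM TCEP, 0.1 mg/ml BSA, 0.01% Tween-20.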
Ubiquitin carboxyl-terminal hydrolase 1 (Homo sapiens), sequence (O94782 whole entry, looked up): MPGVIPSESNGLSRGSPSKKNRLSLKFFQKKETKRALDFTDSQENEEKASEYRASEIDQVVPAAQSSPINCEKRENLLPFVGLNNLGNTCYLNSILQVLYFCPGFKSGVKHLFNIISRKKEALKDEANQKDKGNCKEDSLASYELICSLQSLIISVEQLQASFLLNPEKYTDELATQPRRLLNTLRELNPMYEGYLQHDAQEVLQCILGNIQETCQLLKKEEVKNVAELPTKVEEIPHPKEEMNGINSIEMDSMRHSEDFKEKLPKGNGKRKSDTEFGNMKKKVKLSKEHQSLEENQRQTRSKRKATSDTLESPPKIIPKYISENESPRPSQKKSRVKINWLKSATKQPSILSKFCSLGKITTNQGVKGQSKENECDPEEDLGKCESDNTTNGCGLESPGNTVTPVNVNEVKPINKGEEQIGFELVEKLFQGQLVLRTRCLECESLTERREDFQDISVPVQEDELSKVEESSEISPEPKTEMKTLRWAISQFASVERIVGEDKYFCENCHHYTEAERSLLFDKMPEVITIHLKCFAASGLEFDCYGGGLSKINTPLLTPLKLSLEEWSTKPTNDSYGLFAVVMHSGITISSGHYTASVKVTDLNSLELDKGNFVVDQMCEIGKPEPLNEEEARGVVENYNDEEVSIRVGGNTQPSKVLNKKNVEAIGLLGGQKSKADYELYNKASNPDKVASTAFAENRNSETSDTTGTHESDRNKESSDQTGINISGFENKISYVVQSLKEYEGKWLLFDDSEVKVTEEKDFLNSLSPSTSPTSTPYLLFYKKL

For assay [12], the target named is Rap guanine nucleotide exchange factor 3 (Homo sapiens) (UniProt O95398). In words: Confirmatory qHTS for antagonist of cAMP-regulated guanine nucleotide exchange factor 3 (EPAC1) (AID 1645880).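 For activity, negative = inhibition: plate controls were DMSO only for no effect and full effect of the ATA control for full effect.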 Note: nearly all actives have a fitted effect of over 55% in size. Note: potency is the fitted concentration of half-maximal effect. Particulars: EPAC1 Rap1B-BODIPY-GDP exchange, fluorescence; activity, negative = inhibition: at 115 µM (top of the series). The procedure, abridged: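 Released BODIPY-GDP fluoresces less than Rap1-bound BODIPY-GDP; the signal is followed at 480/540 nm at 5-min intervals over 30 min, after 5 min at room temperature. Reactions contain 100 nM EPAC1, 250 nM RAP1B-BODIPY-GDP and 50 uM GDP; results are normalized to ATA and DMSO.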
Rap guanine nucleotide exchange factor 3 (Homo sapiens), sequence (O95398 whole entry, looked up): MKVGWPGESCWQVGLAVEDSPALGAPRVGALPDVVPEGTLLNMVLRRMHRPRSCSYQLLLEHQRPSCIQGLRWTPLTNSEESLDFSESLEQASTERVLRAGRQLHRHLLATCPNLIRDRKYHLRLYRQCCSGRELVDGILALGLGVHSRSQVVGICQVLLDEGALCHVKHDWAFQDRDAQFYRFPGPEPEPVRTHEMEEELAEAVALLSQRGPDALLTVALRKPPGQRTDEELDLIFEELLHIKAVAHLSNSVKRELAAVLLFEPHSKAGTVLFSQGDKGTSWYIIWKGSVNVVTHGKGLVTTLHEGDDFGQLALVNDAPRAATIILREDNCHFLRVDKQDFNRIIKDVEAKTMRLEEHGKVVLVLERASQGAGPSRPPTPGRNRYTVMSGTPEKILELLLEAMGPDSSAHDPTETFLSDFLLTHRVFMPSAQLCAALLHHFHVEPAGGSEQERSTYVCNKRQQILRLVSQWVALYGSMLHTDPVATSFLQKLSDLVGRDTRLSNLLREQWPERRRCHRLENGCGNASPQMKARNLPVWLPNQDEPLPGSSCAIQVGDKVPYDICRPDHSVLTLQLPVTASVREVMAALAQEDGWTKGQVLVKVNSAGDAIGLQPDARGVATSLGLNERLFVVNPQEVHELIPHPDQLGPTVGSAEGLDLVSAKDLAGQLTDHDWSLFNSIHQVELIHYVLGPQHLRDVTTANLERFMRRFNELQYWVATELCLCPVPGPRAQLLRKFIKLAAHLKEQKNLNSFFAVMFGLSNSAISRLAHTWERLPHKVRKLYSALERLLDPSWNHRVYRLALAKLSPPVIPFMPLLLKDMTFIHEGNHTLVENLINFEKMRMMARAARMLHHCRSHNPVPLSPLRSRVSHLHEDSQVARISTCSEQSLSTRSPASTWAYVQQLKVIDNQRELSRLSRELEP

For assay [13] the target is unchanged. Nature of the assay: Confirmatory qHTS for agonist of cAMP-regulated guanine nucleotide exchange factor 3 (EPAC1) (AID 1645881).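 Note: EPAC1 catalysed release of BODIPY-GDP from Rap1B seen as fluorescence loss; 100% = effect of cAMP agonist control; nearly all actives have a fitted effect of over 75% in size.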 Particulars: EPAC1 Rap1B BODIPY-GDP exchange fluorescence; series mostly up to 154 µM.
The target in assay [14] is Rap guanine nucleotide exchange factor 4 (Homo sapiens) (UniProt Q8WZA2). In words: Confirmatory qHTS for agonist of cAMP-regulated guanine nucleotide exchange factor 4 (EPAC2) (AID 1645884).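 Note: nucleotide exchange releases bodipy-GDP from Rap1 and this lowers its fluorescence; % is set by controls: 0 for no effect and ±100 for the full control effect; nearly all actives have a fitted effect of over 65% in size.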 Particulars: EPAC2 GEF activity, Rap1B-BODIPY-GDP fluorescence; series mostly up to 154 µM.
Rap guanine nucleotide exchange factor 4 (Homo sapiens), sequence (Q8WZA2 whole entry, looked up): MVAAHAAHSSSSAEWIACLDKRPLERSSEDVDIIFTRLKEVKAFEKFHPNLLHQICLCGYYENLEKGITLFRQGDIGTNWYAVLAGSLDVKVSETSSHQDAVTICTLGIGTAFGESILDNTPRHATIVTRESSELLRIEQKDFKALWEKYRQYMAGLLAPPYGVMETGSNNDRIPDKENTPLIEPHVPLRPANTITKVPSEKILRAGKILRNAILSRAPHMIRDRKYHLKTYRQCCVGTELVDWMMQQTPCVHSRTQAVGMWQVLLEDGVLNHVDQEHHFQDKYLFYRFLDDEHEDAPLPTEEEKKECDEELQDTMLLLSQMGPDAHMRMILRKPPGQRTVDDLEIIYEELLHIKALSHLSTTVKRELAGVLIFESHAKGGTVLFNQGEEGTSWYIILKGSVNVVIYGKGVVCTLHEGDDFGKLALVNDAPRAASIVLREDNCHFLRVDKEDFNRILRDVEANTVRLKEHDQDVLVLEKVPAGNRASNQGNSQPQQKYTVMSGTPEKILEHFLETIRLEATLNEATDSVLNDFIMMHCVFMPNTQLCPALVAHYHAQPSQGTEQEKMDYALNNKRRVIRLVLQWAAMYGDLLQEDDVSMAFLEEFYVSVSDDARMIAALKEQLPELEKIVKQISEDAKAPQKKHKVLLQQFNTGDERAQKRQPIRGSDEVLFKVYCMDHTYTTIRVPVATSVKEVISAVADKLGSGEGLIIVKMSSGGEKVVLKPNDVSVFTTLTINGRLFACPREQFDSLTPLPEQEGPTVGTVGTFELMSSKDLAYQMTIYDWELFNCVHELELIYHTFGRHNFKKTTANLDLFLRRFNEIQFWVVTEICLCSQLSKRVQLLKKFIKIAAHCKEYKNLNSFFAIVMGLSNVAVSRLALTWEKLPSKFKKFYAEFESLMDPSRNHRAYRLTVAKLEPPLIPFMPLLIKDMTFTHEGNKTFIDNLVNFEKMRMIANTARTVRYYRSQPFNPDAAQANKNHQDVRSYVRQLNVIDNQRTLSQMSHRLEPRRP
The nature of assay [15]: Stat Signaling Pathway (AID 446; active = well fitted curve in either direction with a large enough effect, not every such curve was filed as active;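 note: ME-180 cervical cancer cells given 40 pM IL-6 alongside compound; SIE-controlled beta-lactamase reporter measured as 460/530 nm FRET emission ratio; % is set by controls: 0 for no effect and ±100 for the full control effect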). Particulars: ME-180 (cervical carcinoma) SIE beta-lactamase reporter, IL-6 stimulated, 5 h; series mostly up to 7.69 µM. A digest of the protocol: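 Overnight-plated ME-180 cells bearing a STAT Inducible Element beta-lactamase reporter; 5 h co-exposure to compound and 40 pM IL-6; values normalized to 300 pM IL-6 and 125 nM JAK inhibitor controls.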
The target in assay [16] is Rap guanine nucleotide exchange factor 3 (Homo sapiens) (UniProt O95398). Nature of the assay: Counterscreen qHTS for antagonist of cAMP-regulated guanine nucleotide exchange factor 3 (EPAC1) (AID 1645888). Note: % of control where 0% means no effect. To be noted: Rap1B-BODIPY-GDP nucleotide exchange, fluorescence; series mostly up to 154 µM. The procedure, abridged:
(§1)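 Measured: fluorescence of BODIPY-GDP bound to Rap1B, which falls as exchange proceeds. Conditions include 50 uM competing GDP, 5 and 30 min reads, and a later cAMP challenge for antagonist detection.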
(In general: A counterscreen serves to expose hits that act by an unwanted route or on another target.)

Assay [17] shares this target. Nature of the assay: Counterscreen qHTS for agonist of cAMP-regulated guanine nucleotide exchange factor 3 (EPAC1) (AID 1645889). Note: % of control where 0% means no effect; nearly all actives have a fitted effect of over 40% in size. To be noted: EPAC1 Rap1B-BODIPY-GDP exchange, fluorescence; series mostly up to 154 µM. The procedure, abridged: as §1

Unmarked numbers belong to inactive results. Records with an inconclusive call do not appear. Activity calls are given as the source filed them. Unless noted, calls come from the whole dose curve; as a rule, active = well fitted curve in the direction sought with a large enough effect; inconclusive = small, poorly fitted or top-dose-only effect, or another doubt; inactive = no such curve, though single readings can be large; an effect the other way counts as inactive or inconclusive.

Cytochrome P450 2D6 (Homo sapiens), sequence (P10635 whole entry, looked up): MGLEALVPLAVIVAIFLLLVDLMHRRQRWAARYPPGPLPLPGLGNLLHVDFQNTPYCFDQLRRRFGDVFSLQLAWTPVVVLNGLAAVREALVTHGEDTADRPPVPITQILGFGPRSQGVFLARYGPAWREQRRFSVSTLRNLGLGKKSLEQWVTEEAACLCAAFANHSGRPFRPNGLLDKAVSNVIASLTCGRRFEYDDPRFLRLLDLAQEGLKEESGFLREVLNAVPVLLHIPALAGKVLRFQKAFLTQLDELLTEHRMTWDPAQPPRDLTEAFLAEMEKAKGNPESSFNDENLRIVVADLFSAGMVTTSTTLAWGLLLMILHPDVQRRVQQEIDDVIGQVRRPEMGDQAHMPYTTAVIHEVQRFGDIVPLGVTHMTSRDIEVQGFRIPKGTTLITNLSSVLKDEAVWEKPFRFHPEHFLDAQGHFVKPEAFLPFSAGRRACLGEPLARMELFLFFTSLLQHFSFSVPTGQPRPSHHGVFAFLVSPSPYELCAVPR
Cytochrome P450 3A4 (Homo sapiens), sequence (P08684 whole entry, looked up): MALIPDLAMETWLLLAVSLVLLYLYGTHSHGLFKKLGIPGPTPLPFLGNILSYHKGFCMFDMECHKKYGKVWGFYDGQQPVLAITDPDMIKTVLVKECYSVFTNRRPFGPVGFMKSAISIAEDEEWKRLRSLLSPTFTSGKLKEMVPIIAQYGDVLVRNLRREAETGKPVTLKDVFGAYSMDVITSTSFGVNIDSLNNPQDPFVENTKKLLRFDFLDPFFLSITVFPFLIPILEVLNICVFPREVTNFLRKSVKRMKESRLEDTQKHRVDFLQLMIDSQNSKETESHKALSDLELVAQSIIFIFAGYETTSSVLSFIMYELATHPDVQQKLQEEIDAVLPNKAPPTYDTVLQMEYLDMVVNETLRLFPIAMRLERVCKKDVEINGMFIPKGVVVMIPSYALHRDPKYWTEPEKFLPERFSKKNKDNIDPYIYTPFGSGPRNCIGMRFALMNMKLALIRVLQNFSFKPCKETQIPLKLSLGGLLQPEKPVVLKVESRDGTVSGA

As to `Cc1ccccc1-c1ccc2ncnc(N3CCOCC3)c2c1`, the Potency in assay [1] was more than 11.4 µM; in assay [3], 1.26 µM (active); in assay [4], more than 46 µM; in [5], more than 46 µM; in assay [10], 1.58 µM (active). Besides, the activity change, negative = inhibition was -27.7% in assay [2] and -24.2% [at 2.29 µM] in assay [7]. In addition, the Potency result in assay [6], in assay [8], in assay [9], in assay [11], in assay [12] and in [13] was “inactive” each time. In addition, in [14], the Potency result was “inactive”.
Consider `O=C(/C=N/O)NCCCN1CCOCC1`, for which the activity change, negative = inhibition in assay [2] was -1.51% [at 17.2 µM]. Also, the call in assay [15] was inactive. Also, the Potency in assay [4] is more than 20.6 µM. Moreover, the Potency entry in [12], in assay [13], in [14] and in assay [16] was “inactive” in each case.
On to `O=C(O)/C(CC(=O)c1ccc(Cl)cc1)=N/Nc1ccc([N+](=O)[O-])cc1[N+](=O)[O-]`, for which, in assay [12], the Potency is 75.7 µM (active). Moreover, the Potency result in [13], in assay [14] and in assay [17] was “inactive” each time.
With `COC(=O)/N=C(/Cc1ccc(OC)cc1)c1ccc(OC)cc1`, the Potency entry in assay [12], in assay [13], in [14] and in assay [17] was “inactive” throughout.
With `O=C(CN1CCCCC1)Nc1cc(Cl)ccc1Oc1ccccc1`, the Potency result in [12], in [13], in assay [14] and in assay [17] was “inactive” each time.
For the compound `CCOC(=O)C(Cc1ccc(Cl)cc1Cl)c1ccno1` (stereo not given), the Potency entry in assay [12], in [13], in assay [14] and in assay [17] was “inactive” each time.
`COc1ccc(/C=C2/C(=O)N(CC3CCCO3)C(=S)N2C)c(OC)c1` (stereo not given): the Potency in assay [12] is 84.9 µM (active). The Potency entry in [13], in assay [14] and in assay [17] was “inactive” throughout.
On to `CCOCCCn1c(=N)c(S(=O)(=O)c2ccccc2)cc2c(=O)n3cc(C)ccc3nc21`, for which the Potency entry in assay [12], in assay [13], in assay [14] and in [17] was “inactive” each time.
On to `COc1ccc(OC)c(/C=C/c2ccnc3ccccc23)c1`, for which the Potency result in [12] and in assay [13] was “inactive” throughout. Besides, the activation in assay [14] was 0% [at 17.1 µM, percent relative to cAMP agonist control]; in assay [17], 14.1% [at 30.8 µM].
For the compound `O=C(c1ccco1)N1N=C2CCCCCC2C1(O)C(F)(F)F` (stereo not given), the Potency entry in assay [12], in [13], in assay [14] and in assay [17] was “inactive” each time.
For `CCOC(=O)c1c(NC(=O)CSc2nnc(C)c(=O)[nH]2)sc(C)c1-c1ccc(C)cc1`, in assay [12], the Potency is 75.7 µM (active). Further, the Potency result in assay [13], in [14] and in assay [17] was “inactive” throughout.
Consider `O=C(O)Cc1ccc(C(=O)c2ccc(Cl)cc2Cl)s1`, for which the Potency result in assay [12], in assay [13], in assay [14] and in assay [17] was “inactive” throughout.
With `COc1ccc(NS(=O)(=O)c2cc(N)ccc2N2CCCCC2)cc1`, the Potency entry in [12], in [13], in assay [14] and in assay [17] was “inactive” each time.
